RORgamma inh = ROR gamma (mouse) transcription inhibition; Potency, µM (titrated, usually from 53.6 µM), usual class: inhibitors; 310,000 compounds, 5.4% hits; Drosophila S2 Gal4-RORgamma UAS-luciferase reporter, 20 h; further: nearly all actives have a fitted effect of over 60% in size
Target sequence (P51450 whole entry, looked up, the tested form may be a part): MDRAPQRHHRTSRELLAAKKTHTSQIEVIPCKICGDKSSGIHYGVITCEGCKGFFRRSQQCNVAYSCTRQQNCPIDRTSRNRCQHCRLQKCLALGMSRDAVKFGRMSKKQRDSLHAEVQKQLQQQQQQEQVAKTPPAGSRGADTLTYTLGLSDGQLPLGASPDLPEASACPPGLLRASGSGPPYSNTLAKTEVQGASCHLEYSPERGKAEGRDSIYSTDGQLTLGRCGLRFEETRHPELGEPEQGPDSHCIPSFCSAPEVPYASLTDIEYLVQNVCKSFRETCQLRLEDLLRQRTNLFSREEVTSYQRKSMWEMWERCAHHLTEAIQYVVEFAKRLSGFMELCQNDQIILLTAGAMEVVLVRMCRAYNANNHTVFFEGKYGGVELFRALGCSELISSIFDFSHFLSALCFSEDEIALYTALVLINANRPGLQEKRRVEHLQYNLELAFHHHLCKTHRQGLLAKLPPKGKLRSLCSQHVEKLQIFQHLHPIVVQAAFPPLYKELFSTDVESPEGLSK
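ROR gamma transcriptional activity was tracked as Gal4-UAS luciferase output in stably transfected Drosophila Schneider cells, with compound added 1 hr before 700 uM copper sulfate induction and a 20 hr ambient-temperature incubation.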
p53 reactivator = restores transcriptional activity of mutant p53. H1299 p53-A138V BP100-luciferase reporter, luminescence, 24 h. Potency, µM (titrated, usually from 92.2 µM), actives largely listed as activators. 320,000 compounds, 0.063% hits; further: nearly all actives have a fitted effect of over 45% in size
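H1299 (p53-null), stable ts p53-A138V + BP100-Luc; 1000 cells/well, Opti-MEM/10% FBS; cpd 4 pt, 1:5; 24 h, 37 deg C, 5% CO2; detection reagent 10 min RT; luminescence.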
Gal4-VP16 FLuc = Gal4-VP16 reporter inhibition counter-screen; Drosophila S2 Gal4-VP16 UAS-luciferase, luminescence, 20 h; Potency, µM (titrated, usually from 53.6 µM), actives largely listed as inhibitors; 310,000 compounds, 3.5% hits;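 further: Gal4-VP16 expression switched on by copper sulfate through the metallothionein promoter; nearly all actives have a fitted effect of over 50% in size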
Giardia kill = kills Giardia lamblia | Giardia lamblia trophozoite viability | activity change, % at 7.66 µM, hits read low | 340,000 compounds, 0.15% hits | AID 540267; in the data active means activity change below about -80%; inconclusive means between about -30% and that limit;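 further: parasites exposed to compound for two days anaerobically before the ATP read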
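Viability, read as ATP luminescence: trophozoites at 100 cells/well, compound added, 48 hrs anaerobic at 37 deg C, then 15-30 min room-temperature development before reading.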
ELG1 repair inh = ELG1-dependent DNA repair inhibition. AID 504467. Potency, µM (titrated, usually from 46.1 µM), actives largely listed as inhibitors. HEK293T ELG1-luciferase reporter, luminescence, 16 h; DNA damage induced by 5-fluorouridine. 330,000 compounds, 2.3% hits; further: nearly all actives have a fitted effect of over 55% in size
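HEK293T cells expressing luciferase-tagged ELG1 (2,000/well) received 5-Fluorouridine plus compound or DMSO for 16 hr at 37 °C. Luciferase was read by ONE-Glo luminescence after 30 min at room temperature.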
BRCA1 expr act = activators of BRCA1 expression; MCF7-BRCA1-FFLuc reporter, luminescence, 48 h; response scale: scaled: vehicle 0%, 10 µM genistein 100%; Potency, µM (doses to about 46.1 µM), usual class: activators; 380,000 compounds, 1.1% hits; AID 624202; further: nearly all actives have a fitted effect of over 80% in size
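Luminescence from a BRCA1-driven firefly luciferase in MCF7 cells was the read-out, taken 15 min after substrate addition following 48 h compound exposure at 37 °C. Data were normalized to a 10 microM genistein control and DMSO vehicle.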
Numbers stand for hits; . = inactive; ? = inconclusive; / = not tested or not shown; [ ] = dose if it differs, or a comment. Compounds with a hit are over-represented: about 7.6% of the library has one in this group of screens. Unless noted, the call rests on the fitted dose curve; in most records, active means well fitted curve in the direction sought with a large enough effect; inconclusive means small, poorly fitted or top-dose-only effect, or another doubt; inactive means no such curve, though single readings can be large; an effect the other way counts as inactive or inconclusive.

SMILES	RORgamma inh	p53 reactivator	Gal4-VP16 FLuc	Giardia kill	ELG1 repair inh	BRCA1 expr act
OC[C@@H]1CN(Cc2ccncc2)C[C@H](n2cnc3c(NCc4ccco4)ncnc32)O1	/	/	/	/	/	.
Cc1cc2c(nn1)CCc1nonc1-2	?	.	.	.	.	.
COc1ccc(C(=O)c2c(C(F)(F)F)oc3c2C(=O)c2ccccc2C3=O)cc1OC	.	.	?	.	3.7µM	.
CCOC(=O)Nc1ccc(NC(=O)c2c(OC)cccc2OC)cc1	.	.	.	.	.	.
COc1ccc(CN2CCC(C(=O)c3ccc(Cl)cc3)CC2)cc1	.[1.91 µM]	.	.	.	.	.
O=C(COC(=O)c1ccc(O)cc1O)c1ccc2c(c1)OCO2	7.1µM	.	?	.	.	.
COC(=O)C1=C(C(=O)OC)[C@@H]2N(C)c3ccc(OC)cc3[C@@]23C[C@@H](C(=O)OC)N(C(=O)c2ccco2)C3=N1	/	/	/	.	/	.
COc1cc2ccccc2cc1C(=O)OCC(=O)N(C)c1c(N)n(Cc2ccccc2)c(=O)[nH]c1=O	/	.	/	.	?	.
OC1(c2ccc(F)cc2)CSC(=Nc2cccnc2)N1Cc1ccco1 (stereo not given)	?	.	?	.	23µM	.
COc1cc(C(=O)OCCCOC(=O)c2cc(OC)c(OC)c(OC)c2)cc(OC)c1OC	.	.	.	.	.	.
CCOc1ccc(-c2c(C(=O)N/N=C/c3ccc(C)s3)nnn2-c2nonc2N)cc1	2.2µM	.	2.8µM	?	.	.
COc1ccc2[nH]c(=O)c(CN(CC3CCCO3)C(=S)Nc3ccccc3)cc2c1 (stereo not given)	.	.	.	.	.	.
Cn1cccc1C(=O)N1CCC[C@@]2(CCN(Cc3cc(C(F)(F)F)cc(C(F)(F)F)c3)C2)C1	?	/	.	/	/	/
COc1ccc(N2CCN(C(=O)COC(=O)c3c(-c4ccccc4)noc3C)CC2)cc1	/	.	/	.	?	.
Cc1ccc(Nc2ncc3c(n2)CC(C)(C)CC3=O)cc1	.	.	.	.	?	2µM
CCOc1ccccc1OCC(=O)Nc1nc2ccccc2[nH]1	5.6µM	.	?	.	.	.
O=[N+]([O-])c1nn(-c2ccccc2)[n+]([O-])c1N1CCN(c2ccccc2F)CC1	.	.	.	-89.3	.	.
CCC(=O)N1CCC2(CC1)Oc1ccc(Cl)cc1C(=O)C21CC(c2ccc(Cl)cc2)=NO1 (stereo not given)	.	.	.	.	10µM	.
Fc1cccc(Nc2ncnc3c2cnn3-c2ccccc2)c1	?	.	.	.	?	?
CN(C)S(=O)(=O)c1ccc(Cl)c(-c2nnc3n2CCCCC3)c1	.	.	.	.	.	.
O=C(O)c1ccc(C2CCCCC2)cn1	7.94µM	.	?	.	.	.
COc1cc(OC)cc(C(=O)NCCNc2nc3cc(C)cc(C)c3cc2C#N)c1	.[1.91 µM]	.	.	.	16µM	.
COc1cccc(C2=CC(c3cccc(OC)c3OC)n3nnnc3N2)c1 (stereo not given)	3.16µM	?	.	?	.	.
COc1cnc(-c2ccccn2)nc1Sc1ccc(F)cc1	.	.	3.5µM	.	21µM	.
COc1ccc(S(=O)(=O)N(C)c2ccc(C(=O)N3CCCC3)cc2)cc1OC	?	.	.	.	?	.
SMILES	RORgamma inh	p53 reactivator	Gal4-VP16 FLuc	Giardia kill	ELG1 repair inh	BRCA1 expr act
Cc1sc2nc(CSCC(=O)NC(C)(C)C)[nH]c(=O)c2c1C	.	.	.	.	.	.
Cc1cc(=S)c2cccc(C)c2[nH]1	.	.	.	.	.	.
COc1ccc(C(=O)n2cc(C(=O)c3cc(C)ccc3O)cn2)cc1OC	.	.	?	.	23µM	.
O=S(=O)(c1ccc2nc(-c3ccco3)c(-c3ccco3)nc2c1)N1CCOCC1	.	.	.	.	16µM	.
COc1cccc(NC(=O)c2cc([N+](=O)[O-])ccc2NC(=O)CNCC2CCCO2)c1 (stereo not given)	.	.	.	.	9.2µM	.
COc1ccc(OC)c(NC(=S)NCc2cccs2)c1	14µM	.	?	.	.	.
Cc1ccc(-n2c(O)c(C=NCc3ccccn3)c3ccccc3c2=O)cc1C	10µM	.	22µM	.	?	.
Cc1ccc(-n2c(-c3cnccn3)n[nH]c2=S)c(Br)c1	7.9µM	.	.	.	.	.
COC(=O)c1ccc(CSc2ccccc2NC(=S)Nc2cccc(C(F)(F)F)c2)o1	/	/	/	/	/	.
Cc1ccc(S(=O)(=O)C(c2ccccc2)c2c(C)noc2C)cc1 (stereo not given)	.	.	.	.	.	.
O=C(O)CCCCCCCCc1cn(CC2CCCCC2)nn1	4.5µM	.	1.8µM	.	.	.
Brc1cccc(-c2nnco2)c1	20µM	.	?	.	.	.
O=C(c1ccc(-c2ccccc2Cl)o1)N1CCCC(C(F)(F)F)C1 (stereo not given)	/	?	/	.	?	13µM
Cn1c(-c2ccccc2)nc2cnccc21	.	.	.	.	.	.
CC1=C(C(=O)Nc2cc(C(=O)N3CCN(c4cccc(C)c4C)CC3)ccc2C)SCCO1	.	.	.	.	18µM	.
Cc1nnc(SCC(=O)Nc2ccc(O)cc2)c2ccccc12	?	?	.	.	.	.
OCCN1CCN(Cc2nc(-c3cccc(Cl)c3)no2)CC1	.	.	?	.	?	.
CC(C)S(=O)(=O)c1csc(C(=O)NN)c1Cl	10µM	.	.	.	.	.
COc1ccc(CN2C(=O)C(CC(=O)NC(c3ccccc3)c3ccccc3)CC(C(=O)N(C)C)=C2C)cc1 (stereo not given)	/	/	/	/	/	.
COc1cc(CCC(=O)Nc2c(C(=O)N3CCN(c4ccccc4OC)CC3)oc3ccccc23)on1	.	.	.	.	?	.
COc1cc(OC)c(OC)cc1/C=C/C(=O)c1ccc(NS(=O)(=O)c2ccc(C)cc2)cc1	?	.	.	.	15µM	.
CN(C(=O)c1ccc2c(Cl)c3c(nc2c1)CCC3)c1ccccc1	.	.	.	.	?	6.3µM
Cc1cc(NC(=S)Nc2ccccc2)ccc1Br	10µM	.	?	.	.	.
O=C(NCc1ccccn1)C1CC(c2ccccc2Cl)=NO1 (stereo not given)	.	.	.	.	.	.
COc1cc2sc(-c3ccc(S(C)(=O)=O)cc3)c(C(=O)NCc3ccc(C)o3)c2cc1OC	/	.	/	.	18µM	.
O=C(c1ccccc1)N1N=C(C(F)(F)F)CC1(O)c1ccccc1 (stereo not given)	.[1.91 µM]	/	?	.	.	.

Source: PubChem (National Center for Advancing Translational Sciences (NCATS))
